Data on 9 molecules can be found in PubChem BioAssay (NCATS).

Values joined by “and” are separate entries in the source; they are usually repeats but may differ in a detail not shown here. Equal values may be shown once. Inconclusive results are not listed. Active and inactive are the calls of the source. Unless noted, calls come from the whole dose curve.

The target in experiment [1] is Bile acid receptor (Homo sapiens) (UniProt Q96RI1). Nature of the experiment: qHTS assay for small molecule agonists of farnesoid X receptor signaling (AID 588527).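 Note: 0% = vehicle basal and 100% = reference agonist.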 As to conditions: HEK293T FXR-UAS-bla, beta-lactamase ratio, 16 h; stronger effect = higher value. The method, boiled down:
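Agonist-mode beta-lactamase reporter in GeneBLAzer FXR-UAS-bla HEK293T cells, titration up to 92 uM, 16 h exposure at 37 C, CCF4 fluorescence. Response scaled to DMSO (0%) and 100 uM chenodeoxycholic acid (100%), then Hill-fitted for EC50 and efficacy.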
Background: qHTS replaces the single test concentration by a dilution series.

Experiment [2] addresses Glucocorticoid receptor (Homo sapiens) (UniProt P04150). Nature of the experiment: qHTS assay for small molecule agonists of glucocorticoid receptor signaling (AID 588532; active = well fitted curve in the direction sought with a large enough effect in the signal ratio, with a control signal flat; the % refers to the signal ratio;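 note: 100% = dexamethasone at 0.1 µM and 0% = DMSO only wells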). As to conditions: HeLa MMTV-bla, beta-lactamase ratio, agonist, 18 h; stronger effect = higher value; percent of dexamethasone control, DMSO zero. The procedure, abridged:
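MMTV-bla HeLa beta-lactamase reporter cells in 1% charcoal/dextran FBS medium, compounds up to 92 uM for 18 h at 37 C, CCF4 readout; normalized to 0.1 uM dexamethasone (100%), EC50 and efficacy from Hill fits.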

Experiment [3] shares this target. Kind of experiment: qHTS assay for small molecule antagonists of glucocorticoid receptor signaling (AID 588533; active = well fitted inhibition curve with a large enough effect in the signal ratio, with a control signal flat, not every such curve was filed as active; the % refers to the signal ratio;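 note: cells stimulated with 2 nM dexamethasone as agonist; % is set by controls: 0 for no effect and ±100 for the full control effect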). The method, boiled down:
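Antagonist-mode qHTS: compound titrations added to GRE-bla HeLa cells, then dexamethasone 2 nM final; 18 h, 37 C. CCF4 FRET fluorescence normalized to dexamethasone and DMSO; IC50 from Hill fit.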

For experiment [4], the target named is Peroxisome proliferator-activated receptor delta (Homo sapiens) (UniProt Q03181). Kind of experiment: qHTS assay for small molecule agonists of peroxisome proliferator-activated receptor delta signaling (AID 588534).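 Note: 0% = DMSO basal wells and 100% = positive control agonist at 10 µM.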 The method, boiled down: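 Titration series tested in agonist mode on beta-lactamase reporter cells; 18 hrs at 37 C after a 5 hr pre-incubation. Readout: CCF4 fluorescence, 2 hrs RT. Hill equation gives EC50 and maximal response.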

The nature of experiment [5]: qHTS assay for small molecule antagonists of peroxisome proliferator-activated receptor delta signaling (AID 588535; active = well fitted inhibition curve with a large enough effect in the signal ratio, with a control signal flat, not every such curve was filed as active; the % refers to the signal ratio;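 for max response: cells co-treated with a PPAR-delta agonist as stimulator during compound exposure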). As to conditions: HEK293T PPARd-UAS-bla, beta-lactamase FRET ratio, 18 h; 460 nm channel. The method, boiled down:
(§1)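 Beta-lactamase reporter read-out (405 nm excitation, 460/530 nm emission) after CCF4 loading for 2 hrs at RT. HEK293T PPAR-delta-UAS-bla cells, 2% charcoal/dextran FBS, compounds for 18 hrs at 37 C. Hill fit gave IC50 and efficacy.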

The target of experiment [6] is Peroxisome proliferator-activated receptor delta (Homo sapiens) (UniProt Q03181). Described as above. The method, boiled down: as §1
The target of experiment [7] is Peroxisome proliferator-activated receptor gamma (Homo sapiens) (UniProt P37231). Kind of experiment: qHTS assay for small molecule antagonists of peroxisome proliferator-activated receptor gamma signaling (AID 588537; active = well fitted inhibition curve with a large enough effect in the signal ratio, with a control signal flat, not every such curve was filed as active; the % refers to the signal ratio;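 note: reporter cells co-stimulated with 50 nM rosiglitazone agonist during compound treatment; % of control where 0% means no effect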). The method, boiled down:
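Read-out: CCF4 fluorescence (ex 405, em 460/530 nm) after 2 h at RT. Cells were HEK293 carrying a UAS-bla reporter and treated 16 h at 37 C with compound plus rosiglitazone (50 nM final). Normalized to rosiglitazone and DMSO.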

In experiment [8] the target is Thyroid hormone receptor beta (Homo sapiens) (UniProt P10828). Kind of experiment: qHTS assay for small molecule agonists of thyroid hormone receptor beta signaling (AID 588545).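 Note: 0% = DMSO only and 100% = 10 nM T3.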 The procedure, abridged:
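Efficacy and EC50 values derive from Hill fits of qHTS titration data, normalized to 10 nM T3 and DMSO-only wells. HEK 293 reporter cells were stimulated for 18 hrs at 37 C, with beta-lactamase activity measured by CCF4 fluorescence.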

For experiment [9] the target is unchanged. Nature of the experiment: qHTS assay for small molecule antagonists of thyroid hormone receptor beta signaling (AID 588547; active = well fitted inhibition curve with a large enough effect in the signal ratio, with a control signal flat, not every such curve was filed as active; the % refers to the signal ratio;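 note: cells stimulated with 0.4 nM T3 agonist during compound exposure; % is set by controls: 0 for no effect and ±100 for the full control effect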). As to conditions: TR-UAS-bla HEK293, beta-lactamase ratio, antagonist mode, 18 h. The method, boiled down: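 TR-UAS-bla GripTite HEK293 cells in 2% charcoal/dextran FBS medium; compounds 0.59 nM to 92 uM with T3 at 0.4nM final, 18 h at 37 C. Beta-lactamase read by CCF4 fluorescence (460/530 nm); Hill fits gave IC50 and efficacy.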

Experiment [10] in a line: qHTS assay for small molecule activators of the nuclear factor-kappa B (NF-kB) signaling pathway (AID 651749; active = well fitted activation curve with a large enough effect in the signal ratio; the % refers to the signal ratio; note: % of control where 0% means no effect). The following applies: NF-kB-bla ME-180 cells, beta-lactamase FRET ratio, 16 h; stronger effect = higher value. The procedure, abridged: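 NF-kB-bla ME-180 cells, 2,000/well; 23 nL compound or DMSO pinned; 16 hr, 37C/5% CO2; beta-lactamase FRET read-out.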
Experiment [11] can be described thus: qHTS assay for small molecule disruptors of the mitochondrial membrane potential - 5 hr assay (AID 651755). Note: % is set by controls: 0 for no effect and ±100 for the full control effect; nearly all actives have a fitted effect of over 40% in size. The method, boiled down:
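Read-out: ratiometric Mito-MPS fluorescence, green monomer (ex 490/em 535) vs red mitochondrial aggregate (ex 540/em 590). HepG2 cells treated 5 hr at 37C before 30 min dye loading.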

The target in experiment [12] is Tumor necrosis factor (Homo sapiens) (UniProt P01375). Nature of the experiment: qHTS assay to identify small molecules that stimulate Tumor Necrosis Factor-alpha (TNF-alpha) secretion (AID 651757; active = well fitted curve in the direction sought with a large enough effect in the signal ratio; the % refers to the signal ratio; note: 0% is about no effect). The procedure, abridged: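 THP-1 cells, 3000/well; compound 17 hrs, 37 C; add cryptate/XL665 anti-TNF-alpha antibody pair; 3 hr RT; TR-FRET (HTRF) read of secreted TNF-alpha. Quantitative HTS format.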

The target in experiment [13] is Nuclear receptor ROR-gamma (Homo sapiens) (UniProt P51449). Kind of experiment: qHTS assay for small molecule antagonists of the retinoid-related orphan receptor gamma (ROR-gamma) signaling pathway (AID 651802; active = well fitted curve in the direction sought with a large enough effect; an effect the other way counts as inactive or inconclusive; note: nearly all actives have a fitted effect of over 60% in size; note: potency is the fitted concentration of half-maximal effect). The method, boiled down: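 Luciferase read-out: ONE-Glo luminescence after 30 min at room temperature, following 16hr doxycycline induction at 37C, 5% CO2 of CHO cells with TET-inducible ROR and RORE-LUC reporter; decreased luminescence = reduced reporter activity.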

Experiment [14] can be described thus: qHTS assay for small molecule agonists of the antioxidant response element (ARE) signaling pathway measured by Nrf2-dependant transcriptional activity (AID 720636; active = well fitted curve in the direction sought with a large enough effect in the repeat runs; an effect the other way counts as inactive or inconclusive;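 note: HepG2 cells with an ARE-driven luciferase reporter; % of control where 0% means no effect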). The method, boiled down: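 ONE-Glo luminescence, read 30 min after reagent addition at room temperature, reflected ARE reporter activity in HepG2 cells that had been incubated with compound for 16 hr at 37 C in 1% dialyzed FBS.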

In experiment [15] the target is Estrogen receptor (Homo sapiens) (UniProt P03372). Nature of the experiment: qHTS assay for small molecule antagonists of estrogen receptor alpha signaling (AID 588513; active = well fitted curve in the direction sought with a large enough effect in the signal ratio, with a control signal flat, not every such curve was filed as active; the % refers to the signal ratio; note: % is set by controls: 0 for no effect and ±100 for the full control effect). The procedure, abridged:
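ER-alpha-UAS-bla GripTite HEK 293 cells in 2% charcoal/dextran-treated FBS medium; compounds titrated (1:2, duplicate), then stimulated with 0.5 nM 17-beta-estradiol for 18 h at 37C. CCF4 beta-lactamase fluorescence; Hill-fit IC50 and efficacy.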

For experiment [16], the target named is Peroxisome proliferator-activated receptor gamma (Homo sapiens) (UniProt P37231). Kind of experiment: qHTS assay for small molecule agonists of peroxisome proliferator-activated receptor gamma signaling (AID 588536; active = well fitted curve in the direction sought with a large enough effect in the signal ratio, with a control signal flat, not every such curve was filed as active; the % refers to the signal ratio;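 note: 0% = DMSO basal wells and 100% = rosiglitazone at 2 µM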). The method, boiled down: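 This is an agonist-mode beta-lactamase reporter assay in HEK293 PPAR-gamma-UAS-bla cells with 1% charcoal/dextran FBS. Compound titrations ran 16 h at 37 C before CCF4 detection. EC50 and efficacy are Hill fits scaled to 2 uM rosiglitazone (100%) and DMSO basal.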

For experiment [17], the target named is Vitamin D3 receptor (Homo sapiens) (UniProt P11473). Kind of experiment: qHTS assay for small molecule agonists of vitamin D receptor signaling (AID 588543).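 Note: 0% = DMSO basal and 100% = reference agonist control.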 The procedure, abridged:
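VDR-UAS-bla HEK293T cells, 2000/well, 2% charcoal-stripped FBS; compound titration 16 h at 37 C; CCF4 beta-lactamase ratio read. Normalized to 50 nM 1-alpha,25-dihydroxyvitamin D3 (100%) and DMSO; Hill fit gives EC50, efficacy.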

Experiment [18] in a line: Cell Viability - NIH 3T3 (AID 541; active = well fitted curve in the direction sought with a large enough effect; an effect the other way counts as inactive or inconclusive;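 note: cells exposed to compound for 40 hours; nearly all actives have a fitted effect of over 25% in size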; note: potency is the fitted concentration of half-maximal effect;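 for activity change, negative = cytotoxicity: plate controls were DMSO alone for no effect and tamoxifen positive control for full effect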). The following applies: NIH 3T3 cell viability, qHTS; activity change, negative = cytotoxicity: at 92.2 µM (top of the series). The procedure, abridged:
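qHTS format; 40 hr compound exposure, 37 °C; CellTiter-Glo luminescence (cellular ATP) read-out after 20 min at RT. Decrease in ATP = cytotoxicity; AC50 from standard Hill fit.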

Experiment [19] in a line: qHTS assay to identify small molecules that stimulate interleukin-8 (IL-8) secretion (AID 651758; active = well fitted activation curve with a large enough effect in the signal ratio; the % refers to the signal ratio; note: 0% is about no effect). The procedure, abridged:
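Compounds are added to THP-1 cells (2000 per well) and left 16 hrs at 37 C. A labeled anti-IL-8 antibody pair is then added, and IL-8 secretion is measured by time-resolved FRET after 1-3 hrs at room temperature.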

A short description of experiment [20]: qHTS assay for environmental chemicals that activate the Aryl hydrocarbon Receptor (AhR) signaling pathway (AID 651777; active = well fitted curve in the direction sought with a large enough effect; an effect the other way counts as inactive or inconclusive; note: % of control where 0% means no effect; nearly all actives have a fitted effect of over 15% in size). The following applies: 1A2-DRE human hepatoma cells, luciferase, 24 h; activation: stronger effect = higher value. The method, boiled down: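 Following a 24 hr incubation with test chemicals at 37 C and 5% CO2, 1A2-DRE human hepatoma cells received One-Glo reagent; after 30 min at room temperature, luciferase output reflected CYP1A2 induction via AhR.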

Peroxisome proliferator-activated receptor delta (Homo sapiens), sequence (Q03181 whole entry, looked up): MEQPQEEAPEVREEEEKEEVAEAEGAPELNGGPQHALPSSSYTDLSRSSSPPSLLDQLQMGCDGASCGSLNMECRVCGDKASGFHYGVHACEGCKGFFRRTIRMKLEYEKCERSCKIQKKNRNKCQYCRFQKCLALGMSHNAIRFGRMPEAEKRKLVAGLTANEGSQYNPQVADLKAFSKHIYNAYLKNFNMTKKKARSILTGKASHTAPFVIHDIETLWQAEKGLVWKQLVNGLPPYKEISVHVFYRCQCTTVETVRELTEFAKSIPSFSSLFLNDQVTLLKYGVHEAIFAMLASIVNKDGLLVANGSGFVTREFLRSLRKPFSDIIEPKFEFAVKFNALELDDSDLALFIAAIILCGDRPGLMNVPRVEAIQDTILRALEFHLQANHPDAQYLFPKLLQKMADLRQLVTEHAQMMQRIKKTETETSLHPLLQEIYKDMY
Thyroid hormone receptor beta (Homo sapiens), sequence (P10828 whole entry, looked up): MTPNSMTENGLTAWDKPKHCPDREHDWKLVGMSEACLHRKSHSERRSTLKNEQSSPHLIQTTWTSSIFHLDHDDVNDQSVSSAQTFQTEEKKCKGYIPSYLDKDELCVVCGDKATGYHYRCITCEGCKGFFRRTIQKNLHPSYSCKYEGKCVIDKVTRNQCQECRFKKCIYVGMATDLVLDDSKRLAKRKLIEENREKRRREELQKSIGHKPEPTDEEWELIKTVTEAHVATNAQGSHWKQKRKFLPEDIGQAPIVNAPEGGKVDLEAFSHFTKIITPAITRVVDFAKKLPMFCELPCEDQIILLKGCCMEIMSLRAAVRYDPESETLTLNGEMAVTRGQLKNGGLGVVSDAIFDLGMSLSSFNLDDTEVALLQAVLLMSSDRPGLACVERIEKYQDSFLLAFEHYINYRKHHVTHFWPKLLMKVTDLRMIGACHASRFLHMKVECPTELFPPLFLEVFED
Vitamin D3 receptor (Homo sapiens), sequence (P11473 whole entry, looked up): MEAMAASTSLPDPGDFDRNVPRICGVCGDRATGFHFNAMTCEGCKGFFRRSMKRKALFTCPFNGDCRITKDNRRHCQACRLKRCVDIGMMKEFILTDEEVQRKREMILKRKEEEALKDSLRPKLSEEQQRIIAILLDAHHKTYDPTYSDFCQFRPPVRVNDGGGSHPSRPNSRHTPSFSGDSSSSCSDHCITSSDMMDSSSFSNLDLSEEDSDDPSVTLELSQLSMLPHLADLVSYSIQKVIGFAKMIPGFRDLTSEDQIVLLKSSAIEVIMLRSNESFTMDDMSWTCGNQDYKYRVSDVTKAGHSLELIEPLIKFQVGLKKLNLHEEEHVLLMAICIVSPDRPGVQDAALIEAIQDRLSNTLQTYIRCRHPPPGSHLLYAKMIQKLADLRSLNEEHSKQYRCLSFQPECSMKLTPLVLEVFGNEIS
Peroxisome proliferator-activated receptor gamma (Homo sapiens), sequence (P37231 whole entry, looked up): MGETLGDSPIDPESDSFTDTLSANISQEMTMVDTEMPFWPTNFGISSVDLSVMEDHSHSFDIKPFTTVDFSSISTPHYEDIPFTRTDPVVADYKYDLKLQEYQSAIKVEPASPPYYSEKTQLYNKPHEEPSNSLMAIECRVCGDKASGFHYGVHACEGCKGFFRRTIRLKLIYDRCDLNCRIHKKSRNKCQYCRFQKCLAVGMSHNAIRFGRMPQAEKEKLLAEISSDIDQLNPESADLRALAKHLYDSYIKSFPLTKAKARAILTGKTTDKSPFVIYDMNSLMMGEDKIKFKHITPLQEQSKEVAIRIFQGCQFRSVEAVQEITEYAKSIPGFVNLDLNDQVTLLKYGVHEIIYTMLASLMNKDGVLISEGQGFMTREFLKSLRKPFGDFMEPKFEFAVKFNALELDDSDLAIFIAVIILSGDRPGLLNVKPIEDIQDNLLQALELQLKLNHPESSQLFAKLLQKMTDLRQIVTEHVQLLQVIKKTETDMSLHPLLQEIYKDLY
Nuclear receptor ROR-gamma (Homo sapiens), sequence (P51449 whole entry, looked up): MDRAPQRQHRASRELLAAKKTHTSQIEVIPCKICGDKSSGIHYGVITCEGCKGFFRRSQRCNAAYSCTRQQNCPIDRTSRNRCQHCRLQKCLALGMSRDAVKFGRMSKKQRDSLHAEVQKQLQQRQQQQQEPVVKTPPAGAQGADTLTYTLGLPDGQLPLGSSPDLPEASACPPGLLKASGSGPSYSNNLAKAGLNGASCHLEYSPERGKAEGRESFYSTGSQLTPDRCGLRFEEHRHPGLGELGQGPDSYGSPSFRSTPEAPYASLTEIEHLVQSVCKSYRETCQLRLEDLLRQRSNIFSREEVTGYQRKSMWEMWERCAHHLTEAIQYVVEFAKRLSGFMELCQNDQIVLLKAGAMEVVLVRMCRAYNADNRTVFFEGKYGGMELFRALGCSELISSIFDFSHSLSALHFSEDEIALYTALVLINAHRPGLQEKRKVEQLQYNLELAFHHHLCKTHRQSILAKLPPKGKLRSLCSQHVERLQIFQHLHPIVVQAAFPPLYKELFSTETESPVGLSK
Glucocorticoid receptor (Homo sapiens), sequence (P04150 whole entry, looked up): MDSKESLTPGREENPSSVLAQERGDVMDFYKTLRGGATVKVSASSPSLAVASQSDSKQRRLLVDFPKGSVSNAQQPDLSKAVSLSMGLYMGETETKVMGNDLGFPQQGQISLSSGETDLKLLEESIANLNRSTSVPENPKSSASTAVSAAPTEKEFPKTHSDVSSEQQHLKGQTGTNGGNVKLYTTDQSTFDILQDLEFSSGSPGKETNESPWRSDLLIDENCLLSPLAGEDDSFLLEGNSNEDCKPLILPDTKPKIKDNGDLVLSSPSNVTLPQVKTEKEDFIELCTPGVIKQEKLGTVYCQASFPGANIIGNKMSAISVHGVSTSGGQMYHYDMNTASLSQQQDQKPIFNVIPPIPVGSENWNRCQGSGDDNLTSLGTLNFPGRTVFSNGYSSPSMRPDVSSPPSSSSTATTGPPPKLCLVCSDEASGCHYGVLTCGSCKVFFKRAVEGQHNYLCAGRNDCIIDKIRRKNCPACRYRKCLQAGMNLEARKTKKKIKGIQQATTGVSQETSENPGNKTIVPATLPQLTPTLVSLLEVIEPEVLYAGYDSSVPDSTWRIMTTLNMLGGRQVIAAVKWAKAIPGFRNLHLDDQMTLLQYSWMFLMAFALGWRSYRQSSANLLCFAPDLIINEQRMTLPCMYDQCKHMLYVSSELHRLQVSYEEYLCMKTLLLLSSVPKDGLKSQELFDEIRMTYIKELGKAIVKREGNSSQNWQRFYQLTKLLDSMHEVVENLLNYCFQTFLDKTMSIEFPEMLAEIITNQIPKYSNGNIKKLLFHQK
Tumor necrosis factor (Homo sapiens), sequence (P01375 whole entry, looked up): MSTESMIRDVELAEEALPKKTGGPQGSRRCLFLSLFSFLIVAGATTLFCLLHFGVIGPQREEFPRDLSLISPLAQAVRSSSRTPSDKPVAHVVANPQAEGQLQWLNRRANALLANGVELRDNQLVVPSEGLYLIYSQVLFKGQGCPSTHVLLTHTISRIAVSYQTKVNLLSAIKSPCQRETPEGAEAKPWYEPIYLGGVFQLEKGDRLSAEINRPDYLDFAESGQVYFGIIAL
Bile acid receptor (Homo sapiens), sequence (Q96RI1 whole entry, looked up): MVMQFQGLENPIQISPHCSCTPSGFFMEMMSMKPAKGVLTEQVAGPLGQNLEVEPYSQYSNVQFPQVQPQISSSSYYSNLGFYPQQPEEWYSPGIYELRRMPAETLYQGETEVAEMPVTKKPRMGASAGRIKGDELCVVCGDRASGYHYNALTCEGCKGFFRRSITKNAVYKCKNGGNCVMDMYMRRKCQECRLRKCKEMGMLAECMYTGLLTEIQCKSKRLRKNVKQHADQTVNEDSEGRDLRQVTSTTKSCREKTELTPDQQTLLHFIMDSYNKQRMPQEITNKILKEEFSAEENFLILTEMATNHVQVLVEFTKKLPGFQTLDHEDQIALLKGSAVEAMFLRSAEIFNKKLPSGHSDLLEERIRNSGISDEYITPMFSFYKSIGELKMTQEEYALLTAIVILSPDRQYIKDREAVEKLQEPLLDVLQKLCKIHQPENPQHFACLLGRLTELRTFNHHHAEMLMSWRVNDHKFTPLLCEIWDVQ
Estrogen receptor (Homo sapiens), sequence (P03372 whole entry, looked up): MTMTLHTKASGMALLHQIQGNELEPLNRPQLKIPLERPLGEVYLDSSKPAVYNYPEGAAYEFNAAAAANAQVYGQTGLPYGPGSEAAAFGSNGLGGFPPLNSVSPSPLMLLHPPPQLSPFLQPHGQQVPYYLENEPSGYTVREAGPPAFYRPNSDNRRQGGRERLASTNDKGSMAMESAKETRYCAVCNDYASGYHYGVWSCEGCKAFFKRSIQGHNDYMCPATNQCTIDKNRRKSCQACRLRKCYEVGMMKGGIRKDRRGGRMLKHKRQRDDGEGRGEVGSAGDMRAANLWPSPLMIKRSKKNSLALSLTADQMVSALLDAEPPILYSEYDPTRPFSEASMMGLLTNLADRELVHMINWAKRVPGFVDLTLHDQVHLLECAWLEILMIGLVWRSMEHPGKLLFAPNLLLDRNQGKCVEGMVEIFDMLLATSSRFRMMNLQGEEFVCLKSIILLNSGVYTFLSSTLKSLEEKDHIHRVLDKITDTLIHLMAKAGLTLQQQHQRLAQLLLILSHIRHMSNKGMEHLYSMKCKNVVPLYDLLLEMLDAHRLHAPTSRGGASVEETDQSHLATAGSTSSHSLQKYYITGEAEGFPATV

For the molecule `OCCCCO`, the values for the activation in [1], in [2] and in experiment [10] were -2.93% (inactive), -5.33% (inactive) and -0.721% (inactive), respectively. In addition, the molecule was called inactive in experiment [3], in [4], in experiment [6] and in experiment [12]. Also, in [5], the max response was -23.5%. For the same molecule, the Potency entry in experiment [7], in experiment [8], in experiment [11], in experiment [13] and in [14] was “inactive” in each case. The activity change % (negative = inhibition) in experiment [9] is 10.4% (inactive).

As to `Nc1ccc(-c2ccc(N)cc2)cc1`, the Potency entry in [15], in experiment [7], in experiment [11], in experiment [13] and in experiment [14] was “inactive” in each case. The activation in experiment [2] is -6.73% (inactive). Moreover, the outcome in experiment [3], in [16] and in experiment [17] was inactive. The activity change % (negative = inhibition) in [9] is 12.4% (inactive).

Take `Nc1ccc([N+](=O)[O-])cc1[N+](=O)[O-]`: the Potency in experiment [18] is 10 µM (active); in [13] it was 944 nM (active). Further, the Potency result in experiment [15], in experiment [7], in experiment [8] and in [19] was “inactive” throughout. In addition, the molecule was called inactive in experiment [3], in experiment [4], in experiment [16] and in experiment [17]. In addition, in experiment [9], the activity change % (negative = inhibition) is 0.221% (inactive). In addition, the results for the activation in experiment [10] and in [20] were -1.37% (inactive) and 0.484% (inactive), respectively.

Regarding `O=Cc1ccc2c(c1)OCO2`, the activation in experiment [1] is 0.344% (inactive); in experiment [2], 1.67% (inactive); in experiment [10], -0.011% (inactive); in [20] it was -0.902% (inactive). Moreover, the molecule was called inactive in experiment [3], in experiment [4], in experiment [6], in [16], in experiment [17] and in experiment [12]. For the same molecule, the max response in experiment [5] was -1.49%. For the same molecule, the Potency entry in experiment [8], in experiment [11], in [19], in [13] and in [14] was “inactive” in each case. In addition, the activity change % (negative = inhibition) in [9] was 5.85% (inactive).

For `CCOP(=S)(OCC)SCCSCC`, the Potency result in [18], in experiment [7], in experiment [8], in [11], in experiment [13] and in experiment [14] was “inactive” each time. The activation in experiment [2] is 13.6% (inactive); in experiment [10] it was -0.799% (inactive) and -0.139% (inactive); in experiment [20] it was 1.01% (inactive) and -2.18% (inactive). Moreover, the molecule was called inactive in [3], in [4], in experiment [6], in [16] and in experiment [12]. In addition, the max response in [5] was -12.4% and 3.79%. Besides, the activity change % (negative = inhibition) in experiment [9] was 6.91% (inactive) and -9.69% (inactive).

Regarding `c1ccc(OCC2CO2)cc1` (centres undefined), the figures for the activation in experiment [2], in experiment [10] and in [20] were -7.97% (inactive), 0.652% (inactive) and 0.197% (inactive), respectively. Also, the outcome in experiment [3], in experiment [16], in experiment [17] and in experiment [12] was inactive. Moreover, the activity change % (negative = inhibition) in experiment [9] was 6.77% (inactive). Moreover, the Potency entry in experiment [11], in experiment [13] and in experiment [14] was “inactive” each time.

With `Cc1ccc(N)c(N)c1`, the Potency in [18] is 5.01 µM (active). The activation was 0.413% (inactive) in experiment [2] and -0.795% (inactive) in [10]. For the same molecule, the outcome in experiment [17] was inactive. Also, the Potency result in [8] and in [13] was “inactive” in each case. Besides, the activity change % (negative = inhibition) in experiment [9] is -28.6% (inactive).

As to `O=[N+]([O-])c1cccc(O)c1`, the Potency result in experiment [18], in experiment [8], in experiment [19] and in experiment [14] was “inactive” throughout. Besides, the figures for the activation in experiment [1] and in experiment [10] were -2.84% (inactive) and -0.57% (inactive), respectively. The molecule was classed as inactive in [4], in experiment [16] and in experiment [17]. Also, in [9], the activity change % (negative = inhibition) was 6.02% (inactive).

`Nc1ccc(Oc2ccc(N)cc2)cc1`: the activation in experiment [2] is -1.85% (inactive) and -6.36% (inactive); in experiment [10] it was 0.532% (inactive) and -1.89% (inactive); in experiment [20], 2.36% (inactive) and 5.82% (inactive). Also, the molecule was called inactive in experiment [3], in experiment [4] and in experiment [6]. Also, in experiment [5], the max response was found to be 31.7%. Besides, the Potency entry in experiment [11], in experiment [19], in experiment [13] and in experiment [14] was “inactive” in each case.
